Compound activity as filed in PubChem BioAssay.
Most compounds without a hit are left out; they make up all but 31% or so of the library.
CYP2C9 inh: blockers of cytochrome P450 2C9 activity – biochemical, luminescence, ADME assay, primary screen; P11712; CYP2C9 Supersomes, luciferin-H conversion; inhibition, % at 5 µM; 20% of 96,000 active;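 active means blocking of liver enzyme CYP2C9 beyond about 50% at 5 µM, limit read from the data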
Target sequence (P11712 whole entry, looked up): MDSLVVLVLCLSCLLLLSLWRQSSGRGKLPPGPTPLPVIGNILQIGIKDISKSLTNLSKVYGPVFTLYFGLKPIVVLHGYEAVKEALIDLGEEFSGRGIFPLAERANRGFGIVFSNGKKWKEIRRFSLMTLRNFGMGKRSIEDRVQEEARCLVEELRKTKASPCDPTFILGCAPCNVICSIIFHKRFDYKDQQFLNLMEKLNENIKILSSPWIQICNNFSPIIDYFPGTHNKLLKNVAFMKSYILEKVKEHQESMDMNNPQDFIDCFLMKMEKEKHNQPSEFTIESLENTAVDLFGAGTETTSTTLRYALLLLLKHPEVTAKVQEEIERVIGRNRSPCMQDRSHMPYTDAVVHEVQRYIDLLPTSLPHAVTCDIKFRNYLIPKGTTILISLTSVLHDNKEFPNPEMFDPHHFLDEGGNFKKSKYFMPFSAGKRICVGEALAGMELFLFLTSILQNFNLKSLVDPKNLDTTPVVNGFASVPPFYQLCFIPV
CYP2C19 inhib: blockers of cytochrome P450 2C19 activity – biochemical, luminescence, ADME assay, primary screen; P33261; CYP2C19 Supersomes, luciferin-H EGE luminescence, 30 min; inhibition, % at 5 µM; 21% of 96,000 active; AID 778, 2007;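 active means CYP2C19 inhibition above a set limit at 5 µM in the primary screen, cut at about 50% in these data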
CYP2C19 act: human CYP2C19 activators, primary screen, biochemical, luminescence | recombinant CYP2C19, luciferin-H EGE luminescence; active compounds read high; 0 = fully inhibited enzyme, 1 = untreated enzyme | activation factor at 5 µM | 96,000 tested, under 10 active | AID 1025, 2008;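 active means activation factor of at least 2 at 5 µM in the primary screen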
CYP2C9 activ: human CYP2C9 activators, primary screen, biochemical, luminescence. recombinant CYP2C9, luciferin-H conversion; active compounds read high; factor 1 = untreated enzyme, 0 = blocked. activation factor at 5 µM. 1.4% of 96,000 active;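 active means activation factor of 2 or more for CYP2C9 at a 5 µM dose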
Hits are given with their value; . = inactive.

SMILES	CYP2C9 inh	CYP2C19 inhib	CYP2C19 act	CYP2C9 activ
O=C(Cc1ccccc1)N1CCCC1c1ccccc1 (stereo not given)	.	79.2	.	.
CCOC(=O)Cc1csc(/C(=N/O)C(N)=O)n1	.	.	.	.
COc1cc(-c2nc(-c3ccc4c(c3)-c3ccccc3S4(=O)=O)c(-c3ccccc3)[nH]2)cc(OC)c1OC	.	.	.	.
Fc1ccccc1CSc1nncn1NC/C=C/c1ccccc1	.	52.8	.	.
CCOC(=O)N1CCN(C(=O)C(NC(=O)C2CCC(C)CC2)C(C)C)CC1 (stereo not given)	.	.	.	.
CCOC(=O)c1cccc(NC(=O)CSc2nc(N)cc(N)n2)c1	78	64	.	.
O=C(NCc1cccs1)c1cnc2ccccn2c1=O	.	.	.	.
CCN(CC)c1ccc(-c2nc3cnccc3n2C)cc1	91.8	90.3	.	.
CC(=O)NC1(C(F)(F)F)C(=O)NC(C)=C1C#N (stereo not given)	.	.	.	.
Cc1ccc(N2CCN(C(=O)c3ccccc3Br)CC2)c(C)c1	62	98	.	.
c1cc2c(cc1Nc1nc(-c3ccc4c(c3)OCO4)cs1)OCCO2	87	73	.	.
CC1CCN(C(=O)C2CCN(S(=O)(=O)c3cccc4nonc34)CC2)CC1	.	.	.	.
CC(C)C(=O)Nc1ccccc1N1CCN(C(=O)c2ccccc2)CC1	63.2	67.5	.	.
O=S(=O)(NC1CCCCC1NCc1ccco1)c1ccccc1 (stereo not given)	.	.	.	.
CC1CCCN(c2nc3ccccc3nc2C(C#N)S(=O)(=O)c2cccs2)C1 (stereo not given)	74.7	.	.	.
O=C(Nc1cccc2cccnc12)c1ccc(Br)o1	.	.	.	2.2
CC1(O)c2ccccc2C(=O)N1CCc1ccccc1F (stereo not given)	.	95.6	.	.
Cc1ccc(/C=C2\OC(=O)c3ccccc32)cc1	.	.	.	.
COc1ccccc1N(CC(=O)Nc1ccc(F)c(F)c1)S(C)(=O)=O	66	88	.	.
CS(=O)(=O)N1CCCC(C(=O)NCCCN2CCc3ccccc3C2)C1 (stereo not given)	.	.	.	.
OCCSc1nnc(Nc2ccccc2)s1	.	.	.	.
COc1cc2c(cc1OC)CN(CC(=O)Nc1ccc(C#N)cc1)CC2	.	.	.	.
CCOC(=O)c1nc[nH]c1C	.	.	.	.
CCc1nnc(NC(=O)c2ccc(S(=O)(=O)N(CCOC)CCOC)cc2)s1	.	.	.	2
O=C(NCCN1C(=O)C2C3C=CC(C3)C2C1=O)N1CCOCC1 (stereo not given)	.	.	.	.
SMILES	CYP2C9 inh	CYP2C19 inhib	CYP2C19 act	CYP2C9 activ
CCO/C(C)=C1\C(=O)N(CC)c2ccccc21	.	.	.	.
O=S(=O)(c1ccc(Cl)s1)N1CCC(Cc2ccccc2)CC1	68	.	.	.
COc1ccc2[nH]c(=O)c(CN(Cc3ccc(C)cc3)Cc3nnnn3CC3CCCO3)cc2c1 (stereo not given)	84.3	60.5	.	.
O=C(COC(=O)c1cc(S(=O)(=O)N2CCOCC2)cs1)c1ccccc1	.	.	.	.
COC(=O)C(C)Oc1ccc(=O)[nH]n1 (stereo not given)	.	.	.	.
CCn1c(C(=O)NCc2cccnc2)cc2sc(Cl)cc21	90	99	.	.
CCNC(=O)CC1C(=O)N(CC)C(=S)N1NC(=O)c1ccc(Cl)cc1 (stereo not given)	.	.	.	.
Brc1ccc(C2C3=C(Nc4ncnn42)c2ccccc2OC3c2ccncc2)cc1 (stereo not given)	89	55	.	.
O=C(c1ccco1)n1nc(NCc2ccccc2)nc1NCc1ccccc1	.	.	.	.
CCOc1ccc(C(C)=O)cc1CSc1nnc(-c2cccs2)n1CC1CCCO1 (stereo not given)	82	90	.	.
CN1/C(=C/C2CC(=O)N(c3ccc([N+](=O)[O-])cc3)C2=O)C(C)(C)c2ccccc21 (stereo not given)	.	79.8	.	.
Cc1cccc(NC(=O)CSc2nc3ccccc3o2)c1	.	69	.	.
CCN1C(=O)/C(=C/c2ccc(C)s2)NC1=S	58.7	.	.	.
CCOC(=O)N1CCC(NC(=O)c2cc(C(=O)NCC(OC)OC)ccc2CO)CC1	.	.	.	.
CSc1cccc(NC(=O)CN(c2cccc(C)c2)S(C)(=O)=O)c1	62.0	72.5	.	.
CSCCC(NC(=O)OC(C)(C)C)C(=O)Oc1ccc2c(=O)c(-c3ccc4c(c3)OCCO4)coc2c1 (stereo not given)	.	.	.	.
Cc1ccc(-c2nn(C)c(=O)c3ccccc23)cc1CNS(C)(=O)=O	.	.	.	2.3
CCCCn1c(SCC(N)=O)nc2c(sc3ccccc32)c1=O	.	.	.	.
CCOc1ccc(N(C(C)C(=O)N/N=C(\C)c2cccc(NC(=O)c3ccccc3)c2)S(C)(=O)=O)cc1 (stereo not given)	69	76	.	.
Cc1ccc(C(=O)Nc2ccc(Br)c(C(F)(F)F)c2)cc1	.	.	.	.
CC(=O)c1cc(-c2ccccc2)n(CC(=O)NCc2cccs2)c1C	.	88	.	.
COC(=O)c1ccc(C2C(C(=O)Nc3ccc(C)cc3C)=C(C)Nc3ncnn32)cc1 (stereo not given)	.	62	.	.
CCCCCOC(=O)Cn1c(=O)oc2ccccc21	.	89	.	.
CC1CCc2cc(F)ccc2N1C(=O)CCC(=O)O (stereo not given)	.	.	.	.
Cc1ccc(C(=C2C3C=CC2C2C(=O)NC(=O)C32)c2ccc(C)cc2)cc1 (stereo not given)	.	.	.	.
SMILES	CYP2C9 inh	CYP2C19 inhib	CYP2C19 act	CYP2C9 activ
Cc1ccc(S(=O)(=O)NC2CCCC(C(=O)O)C2)cc1 (stereo not given)	.	.	.	.
COc1ccc(S(=O)(=O)N(C)CC(=O)Nc2cccc(C(C)=O)c2)cc1Cl	.	93	.	.
CCCCOc1ccc(NC(=O)CSc2nnnn2C)cc1	.	.	.	.
Cc1cc(C)cc(CC2CC(=O)N(c3ccc(Cl)cn3)C2=O)c1 (stereo not given)	.	.	.	.
Cc1cc(C)c(NC(=O)CSc2nnc(-c3ccncc3)n2Cc2ccco2)c(Cl)c1	92	79	.	.
CC(C(=O)N1CCCc2ccccc21)N1CCN(S(=O)(=O)c2ccccc2F)CC1 (stereo not given)	.	.	.	.
CC1CCCC(NC(=O)Cn2cc3c(n2)CCCCC3)C1C (stereo not given)	.	.	.	.
CC(=O)Nc1ccc(N2CCCCC2)c(C(=O)Nc2cccc(C)c2)c1	57	50	.	.
CCN(CC)C(=O)CSc1nc2ccccc2c(=O)[nH]1	.	.	.	.
COc1cc(C(=O)Nc2ccc(S(=O)(=O)NC(C)C)cc2)cc(OC)c1OC	.	.	.	.
CC1(C)Cc2c(sc3nn[nH]c(=O)c23)CO1	.	.	.	.
O=C(Cn1ncc2c1-c1ccccc1OC2)Nc1ccc(Cl)cn1	.	.	.	.
O=S(=O)(c1ccc(Nc2ccc3c(c2)OCO3)nc1)N1CCOCC1	78.1	.	.	.
COc1ccccc1N(CC(=O)NCc1ccccc1)S(C)(=O)=O	.	.	.	.
Cc1cc(C(F)(F)F)nc(SCC(=O)Nc2ccccc2)n1	.	91	.	.
CCCCc1nn(-c2cc(Cl)ccc2OC)c2c1C(=O)CC(C)(C)C2	55.8	.	.	.
CC(C)CNC(=O)C1CCCN1S(=O)(=O)c1ccc(Cl)cc1 (stereo not given)	.	.	.	.
